PubChem BioAssay AID463173 (ICCB-Longwood Screening Facility, Harvard Medical School, 2010)
Hit rate of the full screen: of about 52,000 compounds, about 4,300 (8.3%) were called active. The list comes from a sample in which actives are over-represented; it also holds similar structures and randomly drawn compounds. Values without a mark were called inactive. Cut-off read from the data, not from the text of the source: active = survival mostly below about 52% (no sharp cut-off); inactive = mostly above about 56%.

What follows are molecules tested on DeltatarO mutant (assay: growth inhibition of S. aureus wild type versus tarO mutant, primary screen, teichoic acid synthesis inhibitors, RN4220, OD600 (AID 463173)). Conditions: OD600, 18 h, hits give low values, screened at 18.75 µg/mL (by protocol).
`CCOc1ccc(CCNC(=O)CCCn2c(=O)c3cccn3c3cccnc32)cc1OCC` was tested, and the survival was 93%.
In the case of `O=C(CCNS(=O)(=O)c1ccc(Br)s1)Nc1ccc(Br)cc1`, the survival was 40% (active).
Molecule `COc1cc(OC)c(NS(=O)(=O)c2cc(-c3cnc(C)o3)ccc2OC)cc1Cl` has a survival of 67%.
Molecule `Cc1ccc(-c2nn(CCC(=O)Nc3ccc(Cl)c(Cl)c3)c(=O)c3ccccc23)cc1` has a survival of 53%.
`N#Cc1cc(-c2ccc(Cl)cc2)no1` was tested, and the survival was 97%.
With `CCOc1ccc(C(=O)N2CC(=O)Nc3ccc(C)cc3C2c2ccc(F)cc2)cc1OCC` (stereo not drawn) the survival was 67%.
`Cc1ccccc1-c1nc(CNC(=O)Nc2ccccc2)c(C)o1` showed a survival of 89%.
For `COc1ccc(-n2c(CCC(=O)O)ccc2-c2ccccc2)c(OC)c1`, the survival was 47% (active).
`Cc1ccc(S(=O)(=O)N2CCN(S(=O)(=O)c3ccc(C)cc3)CC2)cc1` showed a survival of 96%.
Molecule `COc1ccc(-c2cn3c(n2)sc2cc(C(=O)NC4CCCCCC4)ccc23)cc1` has a survival of 73%.
`COC(=O)C1=NN(C(=O)c2cccc(OC)c2)C(C)(O)C1` (stereo not drawn) was tested, and the survival was 104%.
Work on `COC(=O)Nc1c(-c2ccccc2)nc2ccc(C)cn12` yielded a survival of 74%.
Molecule `CCOc1ccc(NC(=O)CSc2nc3nc(C)c(Cc4ccccc4)c(C)n3n2)cc1` has a survival of 89%.
With `C#CCn1c(/C=C/c2ccc(Cl)cc2)nc2ccccc21` the survival was 10% (active).
In the case of `CCOC(=O)c1cnc2c(ccc3ccccc32)c1Nc1cccc(OC)c1`, the survival was 29% (active).
With `CCSc1ncc(Cl)c(C(=O)Nc2nc3ccc(Cl)cc3s2)n1` the survival was 100%.
Molecule `Cc1ccc(C)c(Nc2nn3c(=O)c4ccc(C(=O)NCc5cccs5)cc4nc3s2)c1` has a survival of 65%.
With `Cc1cc2oc(C(=O)Nc3cccc(-c4nc5ccccc5o4)c3)c(C)c2cc1C` the survival was 74%.
In the case of `CCOC(=O)c1cccc(NC(=O)CCn2c(-c3ccc(F)cc3)cc(C(=O)OCC)c2C)c1`, the survival was 76%.
`COc1ccc(NC(=O)c2c(NCc3ccc(C)o3)sc3c2CCC(C)C3)c(OC)c1` (stereo not drawn) showed a survival of 82%.
For `Cc1ccc(S(=O)(=O)c2nc(-c3ccco3)oc2SC(C)c2ccccc2)cc1` (stereo not drawn), the survival was 45% (active).
`O=C(NCCC1=CCCCC1)C1CCN(C(=O)N2CCOc3ccccc32)CC1` was tested, and the survival was 72%.
Work on `CCc1ccccc1NC(=O)C1CCC(CNS(=O)(=O)c2ccc3c(c2)CC(C)N3C(C)=O)CC1` (stereo not drawn) yielded a survival of 91%.
`CCOc1ccc(-n2c(SCC(=O)N3CCCCCC3)nc3c([nH]c4ccccc43)c2=O)cc1` was tested, and the survival was 106%.
For `Cc1ccc(-n2c(CCC(=O)O)ccc2-c2cccs2)cc1Cl`, the survival was 86%.
Molecule `C=Cc1ccc(Cn2c(C(=O)O)c(CNCc3ccc(F)cc3)c3ccc(C)cc32)cc1` has a survival of 86%.
In the case of `CCC(C(=O)NCc1ccccc1Cl)n1nc(C)c2sc3ccccc3c2c1=O` (stereo not drawn), the survival was 103%.
For `COC(=O)c1ccc(NC(=O)CN(C)S(=O)(=O)c2ccc(Br)s2)cc1`, the survival was 73%.
In the case of `Cc1ccsc1CN(Cc1ccco1)c1cnc(S(C)(=O)=O)nc1C(=O)Nc1ccc(Cl)cc1`, the survival was 40% (active).
`CCOC(=O)C1=C(c2ccccc2)OC(N)=C(C#N)C1c1ccncc1` (stereo not drawn) gave a survival of 87%.
With `CCN(CC)c1ccc(NC(=O)c2sc3ccccc3c2Cl)cc1` the survival was -2% (active).
`COc1cccc(CNC(=O)CSc2n[nH]c(-c3ccccc3Cl)n2)c1` was tested, and the survival was 60%.
Molecule `COc1cccc(N2C(=O)C(CC(=O)Nc3ccc(F)cc3)N(CCC3=CCCCC3)C2=O)c1` (stereo not drawn) has a survival of 53%.
In the case of `CCOC(=O)c1cnc2c(ccc3ccccc32)c1Nc1ccc(OC)cc1OC`, the survival was 8% (active).
Work on `CCOc1ccc(CCNC(=O)C2CCN(C(=O)N3CC(CC)Oc4ccc(C)cc43)CC2)cc1` (stereo not drawn) yielded a survival of 63%.
For `Cc1ccc(NC(=O)C2CCCN2S(=O)(=O)c2cccc3nsnc23)c(C)c1` (stereo not drawn), the survival was 78%.
`Cc1ccc2ncc3c(-c4ccc(F)cc4)nn(CC(=O)Nc4ccccc4C)c3c2c1` gave a survival of 101%.
For `Cc1ccc2c(c1)-c1onc(C(=O)N(C)c3cccc(C(F)(F)F)c3)c1CO2`, the survival was 108%.
`CSc1nnc(-c2ccncc2)n1C` showed a survival of 97%.
`COc1ccccc1-c1cc(C(=O)Nc2ccccc2C(F)(F)F)no1` showed a survival of 71%.
For `CCc1cnc2c(c1SCC(=O)NCc1ccc(C)cc1)c(=O)n(C)c(=O)n2C`, the survival was 70%.
With `Cc1ccc(-c2[nH]c3c(c2-c2c(-n4cccc4)n(C)c(=O)[nH]c2=O)c(=O)[nH]c(=O)n3C)cc1` the survival was 65%.
In the case of `O=C(NCc1ccco1)c1ccc2c(c1)N(Cc1ccc(F)cc1)C(=O)c1ccccc1S2=O` (stereo not drawn), the survival was 76%.
`COc1ccccc1CNC(=O)C1CCCN(C(=O)c2cnn(-c3ccc(F)cc3)c2-n2cccc2)C1` (stereo not drawn) was tested, and the survival was 76%.
For `Cc1ccc2oc(C(=O)Nc3ccc(S(=O)(=O)Nc4onc(C)c4C)cc3)cc(=O)c2c1`, the survival was 71%.
In the case of `CSc1ncc(C(=O)N2CCN(c3ccc(Cl)cc3)CC2)c(C)n1`, the survival was 106%.
`Cc1ccc(CCNC(=O)C2CCCN(c3nnc(C)c4c(C)n(-c5ccccc5)nc34)C2)cc1` (stereo not drawn) gave a survival of 80%.
With `COc1ccc(-c2csc(N)n2)cc1C` the survival was 97%.
`COc1ccc(C(=O)/C=C/c2cn(CC(O)CN(CC(C)C)CC(C)C)c3ccccc23)cc1OC` (stereo not drawn) gave a survival of 91%.
In the case of `CCC(=O)C1=C(c2ccc(OC)c(OC)c2)N(C(=O)CC)n2c(nnc2-c2ccc(C)cc2)S1`, the survival was 68%.
Molecule `COc1cc(OC)c(NC(=O)CCn2cccn2)cc1Cl` has a survival of 79%.
Molecule `Cc1ccc2nc(NC(=O)CSc3cc(C)[nH]c(=O)n3)sc2c1` has a survival of 79%.
For `CC(C)Nc1nc(Cl)nc(NNC(=O)C(C)Oc2ccccc2)n1` (stereo not drawn), the survival was 93%.
In the case of `Fc1ccc(Nc2nc(SCc3ccc(Cl)cc3)nc3ccccc23)cc1`, the survival was 92%.
In the case of `Cc1c(Cl)cccc1Nc1nc(N)nc(CSc2nc3ccccc3s2)n1`, the survival was 24% (active).
For `CCCN(C(=O)c1coc(=O)c2ccccc12)c1ccccc1C`, the survival was 56% (active).
`CCOC(=O)c1ccc(N2C(=O)c3n[nH]c(C)c3C2c2ccc(CC)cc2)cc1` (stereo not drawn) was tested, and the survival was 78%.
For `CCCn1cnc2cc(NCc3ccc(OC)cc3OC)ccc21`, the survival was 64%.
Work on `CCC(C(=O)Nc1cc(F)ccc1F)n1nc(C)c2c(C)n(-c3ccc(C)cc3)nc2c1=O` (stereo not drawn) yielded a survival of 87%.
With `CC1CCN(S(=O)(=O)c2ccc3c(c2)CCN3C(=O)Nc2ccc(Br)cc2)CC1` the survival was 69%.
Work on `Cc1nnc2c3ccccc3nc(Nc3cccc(O)c3)n12` yielded a survival of 101%.
`CCOc1ccc(NC(=O)c2oc3ccccc3c2NC(=O)C(C)(C)C)cc1` was tested, and the survival was 38% (active).
Work on `Cc1ccc(Nc2c(-c3ccc(Cl)cc3)nc3sccn23)c(C)c1` yielded a survival of 47%.
With `CCOC(=O)c1c(C)oc2nc(C)nc(NCc3ccccc3OCC)c12` the survival was 102%.
`CC1CCN(S(=O)(=O)c2ccc3c(c2)N(CC(=O)N2CCN(c4ccc(Cl)cc4)CC2)C(=O)CO3)CC1` showed a survival of 62%.
`O=S(=O)(c1ccc(-c2csc(=Nc3ccc(F)cc3)n2CCCCCCO)cc1)N1CCCC1` gave a survival of 56%.
`O=C(CSc1nnc(Cc2ccccc2)n1Cc1ccco1)NC1CCCC1` was tested, and the survival was 44% (active).
For `COc1ccc(NC(=O)CSc2nc(C)cc(C)c2C(=O)Nc2ccccc2OC)cc1`, the survival was 51%.
In the case of `CC(C)c1ccc(OCC(=O)NC(Cc2c[nH]c3ccccc23)C(=O)O)cc1` (stereo not drawn), the survival was 42% (active).
`COC(=O)CNc1ccc(C)c(C)c1` showed a survival of 67%.
Work on `Cc1cccc(CCNCc2cc3cc4c(cc3[nH]c2=O)OCO4)c1` yielded a survival of 85%.
`CCOc1ccc(C2C(C(=O)Nc3ccccc3)=C(C)Nc3nc(SCc4cc(C)ccc4C)nn32)cc1` (stereo not drawn) showed a survival of 123%.
For `COc1ccc(-c2cc(C(=O)N3CCN(c4ccccc4)CC3)no2)cc1`, the survival was 77%.
`Cc1ccc(NS(=O)(=O)c2c(C(=O)N3CCCCCC3)c(C)n(C)c2C)cc1F` gave a survival of 83%.
In the case of `CCc1cc2c(cc(C(=O)OC)n2Cc2nc(-c3ccc(C)cc3)oc2C)s1`, the survival was 26% (active).
For `CC(=O)Nc1ccc(NS(=O)(=O)c2c(C(=O)N3CCC(C)CC3)c(C)n(C)c2C)cc1`, the survival was 20% (active).
`O=C(NCc1ccccc1F)C(=O)NCC(c1ccco1)S(=O)(=O)c1cccs1` (stereo not drawn) was tested, and the survival was 25% (active).
`Cc1cccc(-c2nc(C)c(CCNC(=O)C(=O)Nc3ccccc3C#N)s2)c1` was tested, and the survival was 85%.
In the case of `Cc1ccc(CNC(=O)Cc2csc3ccccc23)cc1`, the survival was 93%.
Molecule `CCc1ccccc1Nc1ncnc2c1nc1n2CCCC1` has a survival of 94%.
`CCC1CCCCN1C(=O)CSc1nnc(-c2ccc(OC)c(OC)c2)o1` (stereo not drawn) gave a survival of 71%.
In the case of `O=C(CCC(=O)N1CC2CCCN2c2ccccc21)NCc1ccccc1F` (stereo not drawn), the survival was 131%.
`CCOc1ccc(CNC(=O)c2ccc(-c3nc(CS(=O)(=O)c4ccccc4)c(C)o3)cc2)cc1` showed a survival of 76%.
In the case of `Cc1ccc(-c2cn3c(n2)sc2cc(C(=O)N4CCCCC4)ccc23)cc1`, the survival was 79%.
In the case of `CCCc1cnc2c(c1SCC(=O)NCc1ccc(C)cc1)c(=O)n(C)c(=O)n2C`, the survival was -4% (active).
In the case of `COC(=O)Cn1nc(C)c2c(C)n(-c3ccccc3)nc2c1=O`, the survival was 90%.
`Cc1ccc(C)c(N2CCN(S(=O)(=O)c3cn(C)c(C)n3)CC2)c1` gave a survival of 72%.
For `O=C(CN1C(=O)C2CCCCN2c2ccc(C(=O)N3CCCC3)cc21)NCc1cccc(F)c1` (stereo not drawn), the survival was 66%.
